Inconclusive results are not listed. Calls of active or inactive are those of the source. Unless noted, calls come from the whole dose curve; as a rule, active = well fitted curve in the direction sought with a large enough effect; inconclusive = small, poorly fitted or top-dose-only effect, or another doubt; inactive = no such curve, though single readings can be large; an effect the other way counts as inactive or inconclusive.
Key:
[1] = target: Glucocorticoid receptor (Homo sapiens) (UniProt P04150); experiment: GR-GFP Redistribution (AID 450;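 active = compounds whose dose series gives a full or clear partial fitted curve of increased nuclear translocation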; note: potency is the fitted concentration of half-maximal effect); conditions: U2OS GR-GFP nuclear translocation, laser cytometry, 2 h
[2] = target: Glucocorticoid receptor (Homo sapiens) (UniProt P04150); experiment: GR-EFC Redistribution (AID 451; calls by dose curve; note: potency is the fitted concentration of half-maximal effect); conditions: CHO-K1 GR-EFC translocation, beta-gal luminescence, 2 h
Method in brief: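 CHO-K1 cells stably expressing nuclear-localized β-gal enzyme acceptor and GR fused C-terminally to the enzyme donor fragment; ligand-driven nuclear translocation restores β-gal by complementation. Compounds titrated up to 46 uM final, 2 h at 37 °C; luminescence read.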

[3] = target: Mitogen-activated protein kinase 10 (Mus musculus) (UniProt Q61831); experiment: JNK3 AlphaScreen Assay (AID 530; active = well fitted curve in either direction with a large enough effect, not every such curve was filed as active;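 note: kinase came from lysate of stimulated human HepG2 cells; signal reports phosphorylation of biotinylated GST-cJun 1-79 at Ser73 with 10 µM ATP; % is set by controls: 0 for no effect and ±100 for the full control effect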); conditions: JNK3 lysate, c-Jun phosphorylation; series mostly up to 57.1 µM
Method in brief: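 JNK3 came from HepG2 lysates pre-activated with IL-1beta and TNF-alpha and phosphorylated biotinylated GST-cJun (1-79) at 10 uM ATP, pH 7.6, room temperature. Compounds were titrated. AlphaScreen signal used anti-phospho-cJun (Ser73) antibody.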

[4] = target: 3',5'-cyclic-AMP phosphodiesterase 4B (Homo sapiens) (UniProt Q07343); experiment: qHTS Assay for Inhibitors of PDE-IV (AID 607; active = well fitted activation curve with a large enough effect in the main read-out, with a control signal flat, not every such curve was filed as active; note: % of control where 0% means no effect); conditions: HEK293 ACTOne CNG channel cells, membrane potential fluorescence; series mostly up to 22.9 µM
Method in brief: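 HEK293 ACTOne cells with CNG channel (1000/well), endogenous PDE4; membrane potential dye, compounds up to 22.9 uM final. Fluorescence Ex 535/Em 590; RO 20-1724 (100 uM final) as reference.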

[5] = Cell Viability - N2a (AID 540); conditions: N2a mouse neuroblastoma cell viability; at 92.2 µM (top of the series);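 note: cells exposed to compound for 40 h at 37 °C; plate controls were DMSO alone for no effect and tamoxifen control for full effect; nearly all actives have a fitted effect of over 45% in size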
Method in brief: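 First, 1500 N2a cells per well incubate 5 hr at 37 °C; next, compounds are added and incubated 40 hr at 37 °C; finally CellTiter-Glo is added and luminescence read after 20 min, with AC50 derived by Hill modeling.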

[6] = Cell Viability - NIH 3T3 (AID 541); conditions: NIH 3T3 cell viability, qHTS; activity change, negative = cytotoxicity: at 92.2 µM (top of the series);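 note: cells exposed to compound for 40 hours; plate controls were DMSO alone for no effect and tamoxifen positive control for full effect; nearly all actives have a fitted effect of over 25% in size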
Method in brief: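 AC50 values reflect concentration-dependent loss of intracellular ATP in NIH 3T3 cells after 40 hr treatment in complete culture medium, quantified by luciferase-based luminescence.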

[7] = Cell Viability - HUV-EC-C (AID 542); conditions: HUV-EC-C endothelial cell viability, qHTS; series mostly up to 92.2 µM;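 note: cells exposed to compound for 40 hours; % is set by controls: 0 for no effect and ±100 for the full control effect; nearly all actives have a fitted effect of over 35% in size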
Method in brief: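 Decrease in cellular ATP, quantified by luciferase luminescence, reflects toxicity in normal human vascular endothelial HUV-EC-C cells given compound for 40 hr in complete culture medium. Values are AC50s from concentration-response curves.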

[8] = Cell Viability - H-4-II-E (AID 543); conditions: H-4-II-E rat hepatoma viability; series mostly up to 92.2 µM;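 note: cells exposed to compound for 40 hours; % is set by controls: 0 for no effect and ±100 for the full control effect; nearly all actives have a fitted effect of over 35% in size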
Method in brief: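 Here, cytotoxicity is measured in the rat hepatoma line H-4-II-E as loss of intracellular ATP after 40 hr compound treatment, detected by luciferase luminescence.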

[9] = Cell Viability - SH-SY5Y (AID 544); conditions: SH-SY5Y neuroblastoma cell viability; series mostly up to 92.2 µM;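 note: cells exposed to compound for 40 hours; nearly all actives have a fitted effect of over 55% in size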
Method in brief: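 Cytotoxicity is scored as a concentration-dependent fall in intracellular ATP in human SH-SY5Y cells treated 40 hr in complete culture medium. Potency is expressed as AC50 from a Hill equation fit.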

[10] = Cell Viability - Renal Proximal Tubule (AID 545); conditions: renal proximal tubule cells viability, primary cells of rat origin; at 91.7 µM (top of the series);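 note: cells exposed to compound for 40 hours; nearly all actives have a fitted effect of over 40% in size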
Method in brief: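 Primary rat renal proximal tubule cells (1000/well) were treated with compounds for 40 hr at 37 °C in complete medium. Intracellular ATP was measured by CellTiter-Glo luminescence, and AC50 values came from Hill-equation fits of concentration-response data.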

[11] = Cell Viability - Mesenchymal (AID 546); conditions: mesenchymal cells viability, qHTS; series mostly up to 91.7 µM;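 note: cells exposed to compound for 40 hours before reading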
Method in brief: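 Normal human renal glomerulus-derived kidney mesenchymal cells, 1000 per well in complete medium, were treated with compounds for 40 hr at 37 °C. Viability was read as intracellular ATP by CellTiter-Glo luminescence; AC50 values came from Hill-equation fits of qHTS concentration-response data.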

[12] = Cellular Toxicity (caspase-3) HepG2 (AID 654); conditions: HepG2 caspase-3 activation, luminescence, 0% = DMSO only, 100% = tamoxifen; series mostly up to 92.2 µM;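 note: cells exposed to compound for 16 hours before reading; 0% = DMSO alone and 100% = caspase signal from 100 µM tamoxifen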
Method in brief: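 qHTS, HepG2, 1500 cells/well, complete medium; cpd 16 h 37 °C; Caspase-Glo 3/7, 20 min RT; lum. Norm: DMSO vs 100 uM tamoxifen; AC50 Hill fit.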

[13] = Cellular Toxicity (caspase-3) Jurkat (AID 655); conditions: Jurkat caspase-3 activation, luminescence; series mostly up to 92.2 µM;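 note: cells exposed to compound for 16 h at 37 °C before reading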
Method in brief: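 Jurkat cells (5000/well) in complete medium were treated with compounds for 16 hr at 37 °C, then Caspase-Glo 3/7 luminescence was read after 20 min at room temperature. Data normalized to DMSO (basal) and 100 uM tamoxifen (100%); AC50 from Hill fit.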

[14] = Cellular Toxicity (caspase-3) HUV-EC-C (AID 656); conditions: HUV-EC-C cells, caspase-3 activation (apoptosis), vehicle = 0, 100 µM tamoxifen = 100%; series mostly up to 92.2 µM
Method in brief: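 HUV-EC-C endothelial cells, 1000/well, were pre-incubated 5 hr at 37°C, then exposed to compounds for 16 hr at 37°C. Caspase-Glo 3/7 luminescence was read after 20 min at room temperature. AC50 came from Hill fits, normalized to DMSO and 100 uM tamoxifen.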

[15] = Cellular Toxicity (caspase-3) SHSY5Y (AID 657); conditions: SH-SY5Y caspase-3 activation; series mostly up to 91.7 µM
Method in brief: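 SH-SY5Y human neuroblastoma cells (1500/well) were treated with compounds for 16 h at 37 °C, then Caspase-Glo 3/7 luminescence was read after 1 h at room temperature. Data normalized to DMSO and 10 uM staurosporine; AC50 from Hill fits.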

[16] = Cellular Toxicity (caspase-3) BJ (AID 658); conditions: BJ fibroblasts, luminescence; Potency: caspase-3 activation; series mostly up to 91.7 µM
Method in brief: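 Luminescent aminoluciferin-substrate cleavage reports caspase 3/7 activity in normal human BJ fibroblasts after 16 hr compound exposure at 37 °C. Normalized to DMSO (basal) and 10 uM staurosporine (100%); AC50 from Hill fit of concentration-response.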

[17] = Cellular Toxicity (caspase-3) MRC-5 (AID 659); conditions: MRC-5 cells, luminescence, normalized: DMSO 0%, 10 µM staurosporine 100%; series mostly up to 91.7 µM
Method in brief: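 Luminescence from caspase-cleaved aminoluciferin substrate (Caspase-Glo 3/7, 1 hr RT) reports caspase 3/7 activity in MRC-5 lung fibroblasts after 16 hr compound exposure. Normalized to DMSO basal and 10 uM staurosporine as 100%; AC50 from Hill fits.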

[18] = Cellular Toxicity (caspase-3) Mesangial (AID 660); conditions: mesangial cells, normalized: DMSO 0%, 100 µM tamoxifen 100%; series mostly up to 91.7 µM;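 note: combined caspase 3 and 7 activity read by Caspase-Glo luminescence; cells exposed to compound for 16 h before the caspase read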
Method in brief: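 Concentration-response qHTS: compound-induced rise in caspase 3/7 luminescence in human mesangial cells after 16 h, normalized to DMSO and 100 uM tamoxifen controls.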

[19] = Cellular Toxicity (caspase-3) SK-N-SH (AID 661); conditions: SK-N-SH caspase-3 activation, qHTS; caspase-3 activation: at 91.7 µM (top of the series), DMSO as zero, staurosporine as full
Method in brief: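 Caspase 3/7 activation is measured as a luminescence increase from aminoluciferin released by substrate cleavage in SK-N-SH cells after 16 hr compound treatment; values are AC50 from concentration-response curves.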

[20] = Cellular Toxicity (caspase-3) H-4-II-E (AID 663); conditions: H-4-II-E rat hepatoma, scaled: DMSO 0%, 100 µM tamoxifen 100%; series mostly up to 92.2 µM;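 note: cells exposed to compound for 16 hr before readout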
Method in brief: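 Luminescence from caspase-cleaved aminoluciferin substrate, read 20 min after reagent addition, reports caspase 3/7 activation in rat H-4-II-E cells after 16 hr compound exposure. Normalized to DMSO (basal) and 100 uM tamoxifen (100%); AC50 from Hill fits.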

Glucocorticoid receptor (Homo sapiens), sequence (P04150 whole entry, looked up, the tested form may be a part): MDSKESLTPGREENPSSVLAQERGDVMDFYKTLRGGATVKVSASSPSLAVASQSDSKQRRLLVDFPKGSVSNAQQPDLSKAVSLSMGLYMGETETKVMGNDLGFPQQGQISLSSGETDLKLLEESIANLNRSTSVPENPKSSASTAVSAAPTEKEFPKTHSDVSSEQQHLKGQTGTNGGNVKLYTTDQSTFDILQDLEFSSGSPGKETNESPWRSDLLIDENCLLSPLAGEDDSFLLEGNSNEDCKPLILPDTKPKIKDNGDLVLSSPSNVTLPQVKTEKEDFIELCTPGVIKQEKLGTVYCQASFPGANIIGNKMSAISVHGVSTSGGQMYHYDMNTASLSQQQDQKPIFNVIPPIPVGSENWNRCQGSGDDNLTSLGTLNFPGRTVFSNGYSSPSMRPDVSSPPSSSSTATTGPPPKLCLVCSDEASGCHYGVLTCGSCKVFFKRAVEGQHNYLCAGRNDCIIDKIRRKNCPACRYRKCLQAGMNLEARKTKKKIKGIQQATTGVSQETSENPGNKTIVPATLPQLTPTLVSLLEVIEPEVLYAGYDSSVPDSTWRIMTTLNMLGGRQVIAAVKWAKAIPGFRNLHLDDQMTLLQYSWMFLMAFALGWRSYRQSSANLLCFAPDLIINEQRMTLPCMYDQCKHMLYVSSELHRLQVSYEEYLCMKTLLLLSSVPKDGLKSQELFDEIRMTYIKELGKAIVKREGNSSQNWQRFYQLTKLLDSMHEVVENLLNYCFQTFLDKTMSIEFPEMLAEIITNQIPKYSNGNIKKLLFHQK
3',5'-cyclic-AMP phosphodiesterase 4B (Homo sapiens), sequence (Q07343 whole entry, looked up): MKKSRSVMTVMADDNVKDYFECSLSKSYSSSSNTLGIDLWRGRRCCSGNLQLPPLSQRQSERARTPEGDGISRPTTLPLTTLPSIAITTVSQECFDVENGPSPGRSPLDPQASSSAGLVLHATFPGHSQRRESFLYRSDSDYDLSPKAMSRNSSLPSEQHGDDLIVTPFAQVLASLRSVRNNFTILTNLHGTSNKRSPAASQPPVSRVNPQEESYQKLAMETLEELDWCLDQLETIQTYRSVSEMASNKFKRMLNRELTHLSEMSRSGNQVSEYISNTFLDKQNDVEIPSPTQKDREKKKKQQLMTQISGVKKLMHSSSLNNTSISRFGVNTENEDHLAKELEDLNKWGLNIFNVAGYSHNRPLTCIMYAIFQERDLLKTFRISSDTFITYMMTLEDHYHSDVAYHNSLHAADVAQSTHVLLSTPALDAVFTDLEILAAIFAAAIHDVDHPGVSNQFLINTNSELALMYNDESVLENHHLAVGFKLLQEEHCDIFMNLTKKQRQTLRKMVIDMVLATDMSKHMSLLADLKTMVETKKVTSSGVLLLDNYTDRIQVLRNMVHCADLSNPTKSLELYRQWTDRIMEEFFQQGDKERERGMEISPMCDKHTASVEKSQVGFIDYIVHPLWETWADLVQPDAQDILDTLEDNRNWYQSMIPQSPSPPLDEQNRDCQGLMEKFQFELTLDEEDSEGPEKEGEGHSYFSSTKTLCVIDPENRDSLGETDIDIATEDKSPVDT

CCc1cn([C@H]2C[C@H](O)[C@@H](CO)O2)c(=O)[nH]c1=O
inactive: Potency [1] > 20.6 µM

CC(=O)Oc1cc(C(F)(F)F)ccc1C(=O)O
inactive: Potency [1] > 20.6 µM | Potency [2] > 20.6 µM | outcome [3]

CC(=O)Oc1cccc2c1C(=O)c1c(OC(C)=O)cc(C(=O)O)cc1C2=O
inactive: Potency [1] > 20.6 µM

N[C@H](CC(=O)O)C(=O)O
inactive: Potency [1] > 46 µM | Potency [2] > 46 µM | outcome [3] | outcome [4]

CO
inactive: outcome [3] | activity change, negative = cytotoxicity [5] 8.2% | activity change, negative = cytotoxicity [6] -1.78% | Potency [7] | Potency [8] | Potency [9] | activity change, negative = cytotoxicity [10] 5.17% | outcome [11] | outcome [12] | Potency [13] | outcome [14] | Potency [15] | Potency [16] | outcome [17] | outcome [18] | Potency [19] | outcome [20]

CC1=CCC2CC1C2(C)C (stereo not drawn)
inactive: outcome [3] | activity change, negative = cytotoxicity [5] 4.74% | activity change, negative = cytotoxicity [6] -3.47% | Potency [7] | Potency [8] | Potency [9] | activity change, negative = cytotoxicity [10] 2.31% | outcome [11] | outcome [12] | Potency [13] | outcome [14] | Potency [15] | Potency [16] | outcome [17] | outcome [18] | Potency [19]

CC(=O)N=c1sc(S(N)(=O)=O)nn1C
inactive: Potency [1] > 20.6 µM | Potency [2] > 20.6 µM | outcome [3] | outcome [4]

N[C@@H](Cc1cc(I)c(Oc2ccc(O)c(I)c2)c(I)c1)C(=O)O
inactive: Potency [1] > 20.6 µM

CCCCC
inactive: outcome [3] | activity change, negative = cytotoxicity [5] 6.23% | activity change, negative = cytotoxicity [6] -10.6% | Potency [7] | Potency [8] | Potency [9] | activity change, negative = cytotoxicity [10] 5.08% | outcome [11] | outcome [12] | Potency [13] | outcome [14] | Potency [15] | Potency [16] | outcome [17] | outcome [18] | Potency [19] | outcome [20]

CC(=O)[C@H]1CC[C@H]2[C@@H]3C=CC4=CC(=O)CC[C@@]4(C)[C@H]3CC[C@]12C
inactive: Potency [2] > 20.6 µM | outcome [3] | outcome [4]

CN1C(=O)OC(C)(C)C1=O
inactive: Potency [1] > 20.6 µM | Potency [2] > 20.6 µM | outcome [3] | outcome [4]

OCc1ccccc1
inactive: outcome [3] | activity change, negative = cytotoxicity [5] 4.71% | activity change, negative = cytotoxicity [6] 7.44% | Potency [7] | Potency [8] | Potency [9] | activity change, negative = cytotoxicity [10] -2.17% | outcome [11] | outcome [12] | Potency [13] | outcome [14] | Potency [15] | Potency [16] | outcome [17] | outcome [18] | Potency [19] | outcome [20]

— PubChem BioAssay (NCATS)
